Data taken from PubChem BioAssay.
Inconclusive results are not listed. Active and inactive are the calls of the source.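 Rule for the calls, unless noted: active = cell viability at or below a set limit in both duplicate runs, the limit being the all-compound median minus 4 SD (cut at about 23% in these data, passing the limit was not always enough); inconclusive = no clear call, values can overlap the other calls; inactive = the rest.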

experiment: viability gain of MRP-1-high H69AR cells under doxorubicin, pilot screen, MRP-1 activator project, CellTiter-Glo, duplicate (AID 807;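 active = viability increase at or above a cutoff of the median across tested compounds plus 3 SD, cut at about 8.5% in these data, passing the limit was not always enough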;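 note: compound pretreatment 18-22 h then 72 h combined with doxorubicin; 0% = doxorubicin alone and 100% = vehicle without doxorubicin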); conditions: H69AR viability with doxorubicin, CellTiter-Glo luminescence; at 10 µM; hits give high values

Row | SMILES | viability increase
1 | CCN(c1ccccc1)c1cc(C)nc2nc(C)nn12 | -3.84% (inactive)
2 | Cc1sc(NC(=O)CCCC(=O)O)c(C#N)c1C | -1.9% (inactive)
3 | CCOc1ccc2nc(N3CCC(C(=O)Nc4nnc(CC)s4)CC3)sc2c1 | -0.45% (inactive)
4 | O=C(CN1C(=O)C2C3C=CC(C3)C2C1=O)Nc1ccc2nccnc2c1 (stereo not given) | -1.76% (inactive)
5 | Cn1nc(CC(=O)NC2CCCCCC2)c2ccccc2c1=O | -2.58% (inactive)
6 | O=C(C1CCN(S(=O)(=O)c2cccc3cccnc23)CC1)N1CCCC1 | -3.23% (inactive)
7 | COc1ccc(CNc2oc(C)nc2C#N)cc1 | -1.84% (inactive)
8 | CCOc1ccc2nc(N3CCC(C(=O)N4CCN(c5ccccn5)CC4)CC3)sc2c1 | -6.17% (inactive)
9 | CC(=NCc1cccnc1)C1=C(O)c2ccccc2C1=O | -0.85% (inactive)
10 | CC1CSc2nnc(CCc3ccccc3)n21 (stereo not given) | -2.61% (inactive)
11 | Nn1c(SC/C=C/c2ccccc2)nnc1-c1ccccn1 | -0.88% (inactive)
12 | Cc1cc(-c2nnc(-c3cc4ccccc4oc3=O)o2)c(C)n1-c1ccccc1 | -2.92% (inactive)
13 | COc1ccc(NS(=O)(=O)c2ccc(NS(=O)(=O)c3ccc(C)cc3)cc2)nn1 | 1.15% (inactive)
14 | CCC(C)C1C(C#N)=C(N)Oc2n[nH]c(-c3ccccc3)c21 (stereo not given) | -2.23% (inactive)
15 | Cc1c(NC2=C(Cl)C(=O)N(c3ccccc3)C2=O)c(=O)n(-c2ccccc2)n1C | -6.66% (inactive)
16 | COc1ccc(C2C(C(=O)NCCN3CCOCC3)c3ccccc3C(=O)N2C)cc1OC (stereo not given) | -0.98% (inactive)
17 | CN1C(=O)CS(=O)c2ccc(C(=O)NC3CC3)cc21 (stereo not given) | -2.2% (inactive)
18 | COc1ccc(CN2CCN(c3ncccn3)CC2)c(OC)c1 | -1.8% (inactive)
19 | Cc1ccc(CSc2nc3c(c(=O)[nH]c(=O)n3C)n2CCC(C)C)cc1 | -7.6% (inactive)
20 | COC(=O)C1C(=O)CC(C)(O)C(C(=O)OC)C1c1ccc2c(c1)OCO2 (stereo not given) | 0.03% (inactive)

Row | SMILES | viability increase
21 | Cn1c(NC(=O)c2ccc(Cl)cc2Cl)cc(=O)n(C)c1=O | -2.37% (inactive)
22 | CCCCC1CCC(c2nc(-c3cccnc3)no2)CC1 (stereo not given) | -0.18% (inactive)
23 | CCc1nnc(NC(=O)CSc2nnc(Cc3cccn3C)n2C)s1 | -1.23% (inactive)
24 | COc1ccc(-c2noc(-c3cccc(OC)c3OC)n2)cc1OC | -1.07% (inactive)
25 | CCCc1cc(C(=O)N2CCN(C(c3ccccc3)c3ccccc3)CC2)no1 | 4.46% (inactive)
26 | CCN(CC)CCCNC(=O)c1cc(-c2ccc(O)cc2)on1 | -3.12% (inactive)
27 | COc1ccccc1-n1c(SC)nc(O)cc1=O | 0.84% (inactive)
28 | CSC1=NCCN1C(=O)c1ccc(Br)o1 | 2.54% (inactive)
29 | CCNC(=O)c1c(N)sc2c1CCCCC2 | -2.57% (inactive)
30 | COc1cc(OC)c(NC(=O)c2ccc(Br)o2)cc1Cl | -7.05% (inactive)
31 | COc1ccc(OC)c(NC(=O)NC2(C(F)(F)F)Oc3ccccc3O2)c1 | -6.83% (inactive)
32 | O=C(Nc1cnc2ccccc2c1)c1ccncc1 | -2.98% (inactive)
33 | Cc1ccc(-c2nn(-c3ccccc3)cc2C(=O)N2CCOCC2)cc1 | -2.21% (inactive)
34 | CCN(CC)CCNC(=O)Cn1nc(Cc2cccnc2)c2ccccc2c1=O | -0.86% (inactive)
35 | CC(=O)c1ccc(OCC(O)CN2CCC(C)CC2)cc1 (stereo not given) | -0.16% (inactive)
36 | COC(=O)c1cccnc1-n1c(=O)c2cccnc2n(Cc2cccc(OC)c2)c1=O | -3.24% (inactive)
37 | Cc1cc(NS(=O)(=O)c2ccc(NC(=O)Nc3ccccc3)cc2)no1 | 1.41% (inactive)
38 | CSCC[C@@H](C(=O)O)N1Cc2ccccc2C1=O | 0% (inactive)
39 | CCC(NC(=O)c1ccccc1NC(=O)c1ccco1)C(=O)NC1CCCCC1 (stereo not given) | -2.29% (inactive)
40 | CC(C)N(Cc1ccccc1)C(=O)c1cnc2n(c1=O)CCS2 | -2.84% (inactive)

experiment: growth suppression of beta-catenin knockout HCT116, pilot screen, human colon tumor cells (AID 823); conditions: CellTiter-Glo, 60 h, at 10 µM, hits give low values;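 note: 0% = wells killed by 20 µM Hyamine and 100% = untreated DMSO cell wells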

Row | SMILES | viability
41 | CCN(c1ccccc1)c1cc(C)nc2nc(C)nn12 | 106% (inactive)
42 | Cc1sc(NC(=O)CCCC(=O)O)c(C#N)c1C | 99.4% (inactive)
43 | CCOc1ccc2nc(N3CCC(C(=O)Nc4nnc(CC)s4)CC3)sc2c1 | 95.8% (inactive)
44 | O=C(CN1C(=O)C2C3C=CC(C3)C2C1=O)Nc1ccc2nccnc2c1 (stereo not given) | 105% (inactive)
45 | Cn1nc(CC(=O)NC2CCCCCC2)c2ccccc2c1=O | 62.4% (inactive)
46 | O=C(C1CCN(S(=O)(=O)c2cccc3cccnc23)CC1)N1CCCC1 | 97% (inactive)
47 | COc1ccc(CNc2oc(C)nc2C#N)cc1 | 98.6% (inactive)
48 | CCOc1ccc2nc(N3CCC(C(=O)N4CCN(c5ccccn5)CC4)CC3)sc2c1 | 50.9% (inactive)
49 | CC(=NCc1cccnc1)C1=C(O)c2ccccc2C1=O | 97.2% (inactive)
50 | CC1CSc2nnc(CCc3ccccc3)n21 (stereo not given) | 107% (inactive)
51 | Nn1c(SC/C=C/c2ccccc2)nnc1-c1ccccn1 | 103% (inactive)
52 | Cc1cc(-c2nnc(-c3cc4ccccc4oc3=O)o2)c(C)n1-c1ccccc1 | 79.7% (inactive)
53 | COc1ccc(NS(=O)(=O)c2ccc(NS(=O)(=O)c3ccc(C)cc3)cc2)nn1 | 92.9% (inactive)
54 | CCC(C)C1C(C#N)=C(N)Oc2n[nH]c(-c3ccccc3)c21 (stereo not given) | 97.3% (inactive)
55 | Cc1c(NC2=C(Cl)C(=O)N(c3ccccc3)C2=O)c(=O)n(-c2ccccc2)n1C | 90.7% (inactive)
56 | COc1ccc(C2C(C(=O)NCCN3CCOCC3)c3ccccc3C(=O)N2C)cc1OC (stereo not given) | 91.5% (inactive)
57 | CN1C(=O)CS(=O)c2ccc(C(=O)NC3CC3)cc21 (stereo not given) | 99.4% (inactive)
58 | COc1ccc(CN2CCN(c3ncccn3)CC2)c(OC)c1 | 94.5% (inactive)
59 | Cc1ccc(CSc2nc3c(c(=O)[nH]c(=O)n3C)n2CCC(C)C)cc1 | 53.1% (inactive)
60 | COC(=O)C1C(=O)CC(C)(O)C(C(=O)OC)C1c1ccc2c(c1)OCO2 (stereo not given) | 92.3% (inactive)

Row | SMILES | viability
61 | Cn1c(NC(=O)c2ccc(Cl)cc2Cl)cc(=O)n(C)c1=O | 98.7% (inactive)
62 | CCCCC1CCC(c2nc(-c3cccnc3)no2)CC1 (stereo not given) | 93.5% (inactive)
63 | CCc1nnc(NC(=O)CSc2nnc(Cc3cccn3C)n2C)s1 | 100% (inactive)
64 | COc1ccc(-c2noc(-c3cccc(OC)c3OC)n2)cc1OC | 102% (inactive)
65 | CCCc1cc(C(=O)N2CCN(C(c3ccccc3)c3ccccc3)CC2)no1 | 98.7% (inactive)
66 | CCN(CC)CCCNC(=O)c1cc(-c2ccc(O)cc2)on1 | 99.1% (inactive)
67 | COc1ccccc1-n1c(SC)nc(O)cc1=O | 105% (inactive)
68 | CSC1=NCCN1C(=O)c1ccc(Br)o1 | 102% (inactive)
69 | CCNC(=O)c1c(N)sc2c1CCCCC2 | 103% (inactive)
70 | COc1cc(OC)c(NC(=O)c2ccc(Br)o2)cc1Cl | 69.8% (inactive)
71 | COc1ccc(OC)c(NC(=O)NC2(C(F)(F)F)Oc3ccccc3O2)c1 | 54.9% (inactive)
72 | O=C(Nc1cnc2ccccc2c1)c1ccncc1 | 99.7% (inactive)
73 | Cc1ccc(-c2nn(-c3ccccc3)cc2C(=O)N2CCOCC2)cc1 | 97.5% (inactive)
74 | CCN(CC)CCNC(=O)Cn1nc(Cc2cccnc2)c2ccccc2c1=O | 95.7% (inactive)
75 | CC(=O)c1ccc(OCC(O)CN2CCC(C)CC2)cc1 (stereo not given) | 101% (inactive)
76 | COC(=O)c1cccnc1-n1c(=O)c2cccnc2n(Cc2cccc(OC)c2)c1=O | 101% (inactive)
77 | Cc1cc(NS(=O)(=O)c2ccc(NC(=O)Nc3ccccc3)cc2)no1 | 101% (inactive)
78 | CSCC[C@@H](C(=O)O)N1Cc2ccccc2C1=O | 105% (inactive)
79 | CCC(NC(=O)c1ccccc1NC(=O)c1ccco1)C(=O)NC1CCCCC1 (stereo not given) | 89.1% (inactive)
80 | CC(C)N(Cc1ccccc1)C(=O)c1cnc2n(c1=O)CCS2 | 105% (inactive)
